Bioassay records: PubChem BioAssay, several laboratories
This is a sample that favours compounds with a hit; in the whole collection about 3.1% have one here.
Anthrax LF inh2 = anthrax lethal factor protease inhibition. actives 0.12% (n = 360,000). AID 588501. multiplex microsphere protease cleavage assay, LF. P15917. inhibition, % at 10 µM
Target sequence (P15917 whole entry, looked up): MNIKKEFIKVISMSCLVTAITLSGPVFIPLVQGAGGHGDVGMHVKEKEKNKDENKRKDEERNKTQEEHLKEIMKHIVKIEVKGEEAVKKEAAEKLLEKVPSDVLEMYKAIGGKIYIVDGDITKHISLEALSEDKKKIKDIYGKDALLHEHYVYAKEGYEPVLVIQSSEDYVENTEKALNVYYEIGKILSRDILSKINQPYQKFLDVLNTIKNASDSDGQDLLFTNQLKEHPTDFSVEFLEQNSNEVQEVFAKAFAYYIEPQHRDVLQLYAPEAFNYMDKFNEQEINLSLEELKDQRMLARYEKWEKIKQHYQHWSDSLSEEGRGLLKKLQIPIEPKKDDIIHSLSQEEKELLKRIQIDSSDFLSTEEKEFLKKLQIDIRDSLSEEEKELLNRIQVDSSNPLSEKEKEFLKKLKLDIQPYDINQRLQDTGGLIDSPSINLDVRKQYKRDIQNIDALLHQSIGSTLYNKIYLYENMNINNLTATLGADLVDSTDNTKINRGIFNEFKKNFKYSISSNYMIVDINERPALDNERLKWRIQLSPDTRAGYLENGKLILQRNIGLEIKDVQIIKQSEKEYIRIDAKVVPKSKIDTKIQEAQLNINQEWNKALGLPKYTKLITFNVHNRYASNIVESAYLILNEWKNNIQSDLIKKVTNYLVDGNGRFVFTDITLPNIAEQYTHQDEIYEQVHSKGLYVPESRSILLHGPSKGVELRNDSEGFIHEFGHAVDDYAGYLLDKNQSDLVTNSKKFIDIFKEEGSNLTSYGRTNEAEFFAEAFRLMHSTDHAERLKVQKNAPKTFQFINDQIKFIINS
BoNT F protease = blocks Botulinum neurotoxin F light chain protease; Multiplex microsphere protease cleavage assay, flow cytometry; inhibition, % at 10 µM; actives 0.22% (n = 360,000); AID 588497; in the data active = inhibition above about 35%, passing the limit was not always enough; inconclusive = no clear call, values can overlap the other calls
BoNT-A LC inh2 = inhibitors of Botulinum neurotoxin A light chain protease. multiplex microsphere protease substrate cleavage, flow cytometry. inhibition, % at 10 µM. actives 0.17% (n = 360,000)
SSB-PriA inh = inhibitors of Klebsiella pneumoniae PriA binding to SSB C-terminal tail; AlphaScreen SSBct-PriA binding, biotinylated peptide; inhibition, % at 33 µM; actives 0.6% (n = 430,000); AID 1272365; in the data active = inhibition mostly above about 37%, no sharp cut-off; inactive = mostly below about 20%
Autofluor counter = flagged as autofluorescent in microsphere protease counterscreen; compound autofluorescence counterscreen, microsphere flow cytometry; active compounds read high; fluorescence intensity (concentration not given with the values); actives 3.1% (n = 360,000); AID 624483; in the data active = fluorescence intensity above about 16000; inconclusive = no clear call, values can overlap the other calls
Of the large screens only hits and unclear results are named; the others gave an inactive call; ! = not active in a repeat. Rule as the data show it, unless noted: active = inhibition above about 30%; inconclusive = no clear call, values can overlap the other calls; inactive = below that.

Cc1cc(C(F)(F)F)nc(CCNS(=O)(=O)c2ccc(Br)s2)n1	none (no result: Anthrax LF inh2, BoNT F protease, BoNT-A LC inh2, Autofluor counter)
COc1ccc(Nc2nc(N3CCCC3)c3ccccc3n2)cc1	SSB-PriA inh 35.0
O=C(CNS(=O)(=O)c1ccc(Br)cc1)N1CCOCC1	Autofluor counter 22354
Cc1nc2c(C(=O)N3CCC4(CC3)OCCO4)cnn2c(C)c1Cc1cccc(Cl)c1	none
O=C(CSc1nnc(CNc2ccc(F)cc2)o1)N1c2ccccc2Sc2ccccc21	Autofluor counter 20080
CC(C)(C)N(Cc1ccccc1)C(=O)CSc1nnc(CNc2ccc(F)cc2)o1	Autofluor counter 17024
COc1ccccc1N1CCN(S(=O)(=O)c2ccc3c4c(cccc24)C(=O)N3)CC1	SSB-PriA inh 35!
CCOC(=O)Cn1nc(C)n(-c2ccc(C)cc2)c1=O	Autofluor counter 22478
CC1(C)OC(=O)N(c2ccccn2)C1(C)O (stereo not drawn)	none
Cc1ccc(OCC(=O)N2CCN(C(=O)Cc3ccccc3)CC2)cc1	none
FC(F)(F)c1cccc(Cc2noc(CN3CCCC3)n2)c1	none
CC1CCN(C(=O)CSc2nnc(-c3cccnc3)n2C2CCCCC2)CC1	BoNT-A LC inh2 inconclusive, Autofluor counter 17010
Cc1cc2oc(=O)cc(Cn3ccnc3)c2cc1C	Autofluor counter 16965
CCCCCCC(=O)c1c(O)n(-c2ccc(OC)cc2)c(=O)[nH]c1=O	none (no result: Anthrax LF inh2, BoNT F protease, BoNT-A LC inh2, Autofluor counter)
NNc1nc(Nc2ccccc2)nc(Nc2ccccc2)n1	SSB-PriA inh 48.9
CCC(c1nc2ccccc2c(=O)n1CCCn1ccnc1)N1C(=O)c2ccccc2C1=O (stereo not drawn)	none
CCc1ccc(N/C(SCc2ccccc2C)=C(/C#N)C(=O)NCc2ccco2)cc1	Autofluor counter 17346
CCN(CC)c1ccc(SS(=O)(=O)O)cc1	SSB-PriA inh 43
COC(=O)c1ccccc1NC(=O)Cn1nc(S(=O)(=O)c2cccc(F)c2)ccc1=O	none (no result: Anthrax LF inh2, BoNT F protease, BoNT-A LC inh2, Autofluor counter)
CC(=NNC(N)=S)C1=CCC2C3CC[C@H]4CC(O)CC[C@]4(C)C3CC[C@]12C (stereo partly drawn)	none (no result: Anthrax LF inh2, BoNT F protease, BoNT-A LC inh2, Autofluor counter)
COC(=O)C(C)n1cnc2c(nnn2-c2ccc(C)cc2)c1=O (stereo not drawn)	none
CSc1nc2ccc3nc(N)sc3c2s1	none (no result: Anthrax LF inh2, BoNT F protease, BoNT-A LC inh2, Autofluor counter)
COc1cc(C(=O)Nc2nc3c(F)cc(F)cc3s2)cc(OC)c1OC	none (no result: Anthrax LF inh2, BoNT F protease, BoNT-A LC inh2, Autofluor counter)
CC(=O)c1ccc(NS(=O)(=O)c2ccccc2)cc1	Autofluor counter 21657
O=C(CN1CCOCC1)Nc1cccc(Cl)c1Cl	BoNT-A LC inh2 inconclusive, Autofluor counter 23826
Cc1nn(C(C)c2n[nH]c(=S)n2-c2ccc(F)cc2)c(C)c1[N+](=O)[O-] (stereo not drawn)	Autofluor counter 17161
O=C(O)c1cccc(NC(=O)C23CC4CC(C2)CC(n2cnc(Cl)n2)(C4)C3)c1	none
Cc1sc(-n2c(C)cc(/C=N/n3cnnc3)c2C)c(C#N)c1C	Autofluor counter 22786 (no result: SSB-PriA inh)
COc1ccc(C(=O)NCCc2nnc3ccc(SCc4c(F)cccc4Cl)nn23)cc1	none (no result: Anthrax LF inh2, BoNT F protease, BoNT-A LC inh2, Autofluor counter)
COc1ccc(N2CC(C(=O)NCCSC3CCOCC3)CC2=O)cc1 (stereo not drawn)	none (no result: Anthrax LF inh2, BoNT F protease, BoNT-A LC inh2, Autofluor counter)
Cc1cc(Cl)c(S(=O)(=O)Nc2ccc3c(c2)OCO3)cc1OCC(=O)NC1CCCCC1	Autofluor counter 25458
O=C(CSCc1ccccc1)N1CCC(CSc2ccccn2)CC1	none (no result: Anthrax LF inh2, BoNT F protease, BoNT-A LC inh2, Autofluor counter)
COc1cc(C2NC(=O)NC(C)=C2C(=O)NCc2ccccc2)c(Cl)cc1O (stereo not drawn)	none
O=[N+]([O-])c1cccc(S(=O)(=O)NCCCn2ccnc2)c1	SSB-PriA inh 53
COc1cc2c(cc1OC)C1CC(=NO)C(CC(C)C)CN1CC2 (stereo not drawn)	none (no result: Anthrax LF inh2, BoNT F protease, BoNT-A LC inh2, Autofluor counter)
C(=NC12CN3CN(CN(C3)C1)C2)c1cccnc1	none
COc1ccc(OC)c2c1sc(=NC(=O)CCc1ccccc1)n2C	none (no result: Anthrax LF inh2, BoNT F protease, BoNT-A LC inh2, Autofluor counter)
COc1cc(OC)cc(C2=NN(C(=O)CCCC(=O)O)[C@H](c3ccc(F)cc3)C2)c1	none (no result: Anthrax LF inh2, BoNT F protease, BoNT-A LC inh2, Autofluor counter)
Cc1cc(OCc2nn[nH]n2)c2c(-c3ccccc3)cc(=O)oc2c1	Autofluor counter 20272
CC(C)C(c1nnnn1C1CCCC1)N1CCCc2ccccc21 (stereo not drawn)	Autofluor counter 24060
Sc1oc(-c2ccccc2)cc1C=Nc1ccccc1	SSB-PriA inh 40.8, Autofluor counter 24473
CC1=C(C)C(=O)N(CCC(=O)O)C1=O	Autofluor counter 20985
O=C(c1ccccc1)N1CCC(c2nnc(C3CC3)o2)CC1	none (no result: Anthrax LF inh2, BoNT F protease, BoNT-A LC inh2, Autofluor counter)
COc1ccc(-c2nc(C#N)c(N3CCCCCC3)o2)cc1	none
Cc1cc(Cl)c(S(=O)(=O)Nc2ccc3c(c2)OCO3)cc1OCC(N)=O	none
Cn1cccc1-c1nc2ccc(NC(=O)c3ccc([N+](=O)[O-])cc3)cc2[nH]1	Autofluor counter 19889
Fc1ccc(CN2CCCCCC2)c(F)c1	Autofluor counter 22437
CCNC(=O)c1sc(-c2ccccc2)nc1C	BoNT-A LC inh2 inconclusive, Autofluor counter 21235
O=C(Nc1nc(C(=O)NC[C@H]2CCCO2)co1)c1ccsc1	none (no result: Anthrax LF inh2, BoNT F protease, BoNT-A LC inh2, Autofluor counter)
CN(C(=O)c1ccc2c(c1)OCO2)C1(C(=O)NC2CCCCC2)CCCCC1	none
O=C(C1CCCN(c2ccc(-c3ccc(Cl)cc3)nn2)C1)N1CCN(c2ccc(F)cc2)CC1 (stereo not drawn)	none (no result: Anthrax LF inh2, BoNT F protease, BoNT-A LC inh2, Autofluor counter)
COc1ccc(NC(=O)CSC2=Nc3cccnc3Nc3ccccc32)cc1OC	SSB-PriA inh 44 (no result: Anthrax LF inh2, BoNT F protease, BoNT-A LC inh2, Autofluor counter)
